Source: PubChem
Compounds with a hit are over-represented: about 2.3% of the library has one in this group of screens.
TRPV1 agonist: human TRPV1 agonism; Q8NER1; TRPV1-expressing cells, Fluo-8 calcium influx, agonist mode; activation, % at 8.33 µM; 320,000 tested, 0.19% active; in the data active = activation above about 80%; inconclusive = between about 30% and that limit; also: 0% is about no effect
Target sequence (Q8NER1 whole entry, looked up): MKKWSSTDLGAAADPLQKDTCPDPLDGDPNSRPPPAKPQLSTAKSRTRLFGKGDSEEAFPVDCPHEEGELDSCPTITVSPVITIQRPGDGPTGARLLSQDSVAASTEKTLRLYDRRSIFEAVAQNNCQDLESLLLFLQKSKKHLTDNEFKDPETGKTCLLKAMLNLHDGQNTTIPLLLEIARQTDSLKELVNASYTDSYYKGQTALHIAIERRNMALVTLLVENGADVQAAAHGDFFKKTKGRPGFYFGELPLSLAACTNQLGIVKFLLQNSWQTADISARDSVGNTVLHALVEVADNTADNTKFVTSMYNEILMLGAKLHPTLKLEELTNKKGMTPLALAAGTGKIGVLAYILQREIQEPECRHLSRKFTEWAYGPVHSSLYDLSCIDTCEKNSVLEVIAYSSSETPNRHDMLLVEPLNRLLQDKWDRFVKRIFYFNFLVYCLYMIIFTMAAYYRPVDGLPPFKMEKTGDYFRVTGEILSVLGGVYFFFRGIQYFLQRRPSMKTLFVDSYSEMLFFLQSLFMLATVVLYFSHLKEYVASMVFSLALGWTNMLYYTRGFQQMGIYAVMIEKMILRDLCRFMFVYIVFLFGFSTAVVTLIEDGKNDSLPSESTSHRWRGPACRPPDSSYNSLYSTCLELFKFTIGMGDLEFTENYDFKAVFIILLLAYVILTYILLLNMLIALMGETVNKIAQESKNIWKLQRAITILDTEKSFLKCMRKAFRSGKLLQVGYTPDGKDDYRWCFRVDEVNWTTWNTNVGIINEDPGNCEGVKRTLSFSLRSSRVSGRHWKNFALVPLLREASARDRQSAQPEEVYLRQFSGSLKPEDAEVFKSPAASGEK
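TRPV1-expressing cells were cultured overnight at 35.5C and loaded with Fluo-8 calcium dye for 40 to 90 min at room temperature. After a 10 s baseline, compound was added and calcium influx was read kinetically for 3 min (ex 480/em 520 nm).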
Giardia kill: Giardia lamblia killing | activity change, % at 7.66 µM, hits read low | 340,000 tested, 0.15% active | Giardia lamblia trophozoite viability | AID 540267; in the data active = activity change below about -80%; inconclusive = between about -30% and that limit;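 also: parasites exposed to compound for two days anaerobically before the ATP read; % is scaled to controls: 0 for no effect and ±100 for the full control effect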
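Killing of trophozoites was scored by loss of ATP luminescence after a 48 hrs anaerobic exposure to compounds at 37 deg C, using 100 cells per well.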
ELG1 DNA repair: ELG1-dependent DNA repair inhibition; HEK293T ELG1-luciferase reporter, luminescence, 16 h; DNA damage induced by 5-fluorouridine; Potency, µM (titrated, usually from 46.1 µM), without a hit: at the highest dose activity change, negative = inhibition, actives largely listed as inhibitors; 330,000 tested, 2.3% active; AID 504467; also: potency is read from the fitted curve at half-maximal effect; % is scaled to controls: 0 for no effect and ±100 for the full control effect; nearly all actives have a fitted effect of over 55% in size
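HEK293T cells expressing luciferase-tagged ELG1 (2,000/well) received 5-Fluorouridine plus compound or DMSO for 16 hr at 37 °C. Luciferase was read by ONE-Glo luminescence after 30 min at room temperature.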
TRPV1 PAM: enhances activation of the human vanilloid receptor TRPV1 | Q8NER1 | TRPV1-expressing cells, Fluo-8 calcium influx, capsaicin EC20 potentiation | potentiation, % at 8.33 µM | 320,000 tested, 0.02% active | AID 540277; in the data active = potentiation above about 80%; inconclusive = between about 30% and that limit; also: 0% is about no effect
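Cells expressing TRPV1 were dye-loaded with Fluo-8 and read kinetically: 10 s baseline, 3 min after compound (agonist portion), then 2 min after EC20 capsaicin (allosteric enhancer portion). Calcium-bound dye fluorescence at 480/520 nm.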
FUS yeast rescue: suppressors of FUS proteinopathy in yeast; S. cerevisiae FUS-expressing, growth rescue, OD600, 24 h; Potency, µM (doses to about 76.6 µM), usual class: activators; 390,000 tested, 0.24% active; AID 1347120;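 also: potency is read from the fitted curve at half-maximal effect; plate controls were DMSO vehicle for no effect and reference control for full effect; nearly all actives have a fitted effect of over 55% in size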
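Galactose (2%) drives FUS expression in yeast precultured in raffinose; seeding density OD 0.005. Test compounds incubated 24hr at 30C and 99% humidity before absorbance at 600 nm was measured.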
* hit, by the source's call; i = inactive; ? = inconclusive; . = not tested or not shown. Unless noted, calls follow the shape of the dose curve; as a rule, active = well fitted curve in the direction sought with a large enough effect; inconclusive = small, poorly fitted or top-dose-only effect, or another doubt; inactive = no such curve, though single readings can be large; an effect the other way counts as inactive or inconclusive.

SMILES | TRPV1 agonist | Giardia kill | ELG1 DNA repair | TRPV1 PAM | FUS yeast rescue
CCOc1ccc(C(=O)Nc2c(C(=O)c3ccc(OC)cc3)oc3ccccc23)cc1 | . | . | . | . | i
CC(=O)Nc1ccc(/C(C)=N/Nc2nc(Nc3cccc4ccccc34)nc(N3CCOCC3)n2)cc1 | 0 | -1 | 7.3µM* | 23 | ?
Cc1cc(N/N=C/c2c(O)ccc3ccccc23)nc(-c2ccccc2O)n1 | 1 | -9 | 23µM* | -3 | i
COc1ccc(S(=O)(=O)c2cn(C)c3cc(N4CCOCC4)c(F)cc3c2=O)cc1 | . | . | . | . | i
CCC(=O)Nc1ccc(S(=O)(=O)N2CCC(c3nc4ccccc4[nH]3)CC2)cc1 | 1 | 1 | 18µM* | 1 | i
O=C(NCc1ccccc1Cl)NCc1noc2ccccc12 | . | . | . | . | i
O=C(Cc1ccccc1)Nc1cccc(-c2cn3cccnc3n2)c1 | . | . | . | . | i
O=C(Cn1nc(-c2ccccc2)c2c(c1=O)CCCC2)Nc1ccc(F)c(Cl)c1 | . | . | . | . | 10µM*
O=S(=O)(Nc1cc(Br)cc2cccnc12)c1ccccc1 | 19 | 24 | . | 10 | .
Cc1nn2c(N3CCN(C)CC3)c3c(nc2c1-c1ccccc1)CCCC3 | -1 | -5 | -1% | 6 | i
COC(=O)c1[nH]c2cccc(OC)c2c1NC(=O)CCN1CCN(c2cccc(Cl)c2)CC1 | 15 | . | 18µM* | -13 | .
CCOc1ccc(S(=O)(=O)/N=C(\N)c2ccccc2)cc1 | 0 | -20 | 23µM* | 5 | i
COc1ccc(N2CCN(C(=O)CCc3c(C)nc4cc(-c5cccc(F)c5)nn4c3C)CC2)cc1 | . | . | . | . | i
Cc1ccc2c(c1)-c1c(cnc3cc(-c4ccccc4)nn13)CO2 | . | . | . | . | i
COc1ccc(C)cc1NC(=O)C1CCN(S(=O)(=O)c2c(C)noc2/C=C/c2ccco2)CC1 | . | . | . | . | i
O=C(Nc1ccc2nc(N3CCOCC3)sc2c1)c1cc2ccccc2o1 | . | . | . | . | i
COc1cc(C(=O)Nc2cc(-c3ccccc3)[nH]n2)cc(OC)c1OC | 3 | -1 | ? | ? | i
C/C(=N\NC(=O)c1ccc(NS(=O)(=O)c2cccs2)cc1)c1ccccn1 | -3 | 37 | 3.7µM* | -3 | i
COc1ccc([C@H]2CC(=O)C=C(c3cccc(Br)c3)C2)cc1 | ? | ? | 2% | -5 | i
CCN(CC)S(=O)(=O)c1cccc(S(=O)(=O)N2CCCCC2)c1 | ? | 4 | -3% | -7 | i
CCN(CC)C(=O)CC[C@H]1CC[C@]2(CCCN(C(=O)c3ccco3)C2)O1 | . | . | . | . | i
COc1cccc(NC(=O)CN(C)C(=O)/C=C/c2cn(-c3ccccc3)nc2-c2ccc(OC)c(OC)c2)c1 | . | 2 | . | . | 40µM*
CCc1nn2c(=O)cc(COc3ccc(/C=C(\C#N)C(=O)Nc4ccc(C)cc4)cc3)nc2s1 | . | . | . | . | i
Cc1ccc2cc(C#N)c(NCCNC(=O)C3CC3)nc2c1C | -1 | 11 | 21µM* | -7 | i
CCN(CC)S(=O)(=O)c1cccc(S(=O)(=O)c2cccc(S(=O)(=O)N(CC)CC)c2)c1 | 6 | 4 | 8.9µM* | 16 | i
SMILES | TRPV1 agonist | Giardia kill | ELG1 DNA repair | TRPV1 PAM | FUS yeast rescue
Cc1ccc2oc3c(c(=O)c2c1)C(c1cccc(Br)c1)N(Cc1ccco1)C3=O (configuration not stated) | 14 | -6 | -2% | -11 | i
COc1cccc(CNc2ncc(-c3ccc(Br)cc3)n2C)c1 | . | . | . | . | i
CCOc1ccc(CCNC(=O)COC(=O)c2cc([N+](=O)[O-])ccc2N2CCOCC2)cc1OCC | 0 | 2 | 18µM* | -10 | i
COc1ccc(OCCCC(=O)Nc2cccc(C(C)=O)c2)cc1 | ? | -21 | 18µM* | -35 | .
CCCCC(=O)Nc1cccc(NC(=O)c2cccc(Br)c2)c1 | 3 | -16 | 7.3µM* | 4 | i
COc1ccc(-c2cc(C(F)(F)F)n3nc(C(=O)Nc4ccc(Cl)cc4C(F)(F)F)cc3n2)cc1OC | . | . | . | . | i
COc1ccc(CC(=O)Nc2oc(-c3ccccc3)c(-c3ccccc3)c2C#N)cc1OC | 84* | 1 | 23µM* | -3 | i
Cc1c(C(=O)Nc2ccc3nc(N4CCOCC4)sc3c2)oc2ccccc12 | 1 | 11 | 11µM* | 14 | i
CCN(CC)S(=O)(=O)c1ccc(C)c(NC(=O)/C=C/c2cccs2)c1 | 15 | -12 | 16µM* | -14 | .
Nc1ncnc2c1C1(CCCCC1)Cc1ccccc1-2 | 2 | -8 | 10µM* | 4 | .
Cn1c(N2CCCC2)nc2c1c(=O)n(Cc1ccc(Cl)cc1)c(=O)n2C | ? | 9 | 21µM* | -16 | i
O=C(c1ccccc1)n1nc(-c2ccc(Cl)cc2)nc1NCc1ccco1 | . | . | . | . | i
O=C(N/N=C/c1sc(N2CCOCC2)nc1-c1ccccc1)c1ccccc1O | ? | 2 | 18µM* | -21 | i
C=CCn1c(SCC(N)=O)nnc1-c1cccc(Br)c1 | -2 | -2 | -16% | 1 | i
Cc1nc2ccccc2c2c(N)c3ccccc3n12 | 1 | -1 | 26µM* | 3 | i
O=C(COc1ccc([N+](=O)[O-])cc1)N/N=C/c1cc([N+](=O)[O-])ccc1N1CCOCC1 | -6 | 15 | 18µM* | 13 | .
CSc1ccc(/C=N/NC(=O)c2ccc(C)c(C)c2)cc1 | 82* | 8 | -1% | -2 | .
CC1Cc2cc(S(=O)(=O)N3CCCCC3C)ccc2N1C(=O)C1CCC1 (configuration not stated) | ? | 7 | ? | -13 | i
O=C(NCc1ccccn1)c1cc(Cl)ccc1OCc1ccccc1 | ? | -3 | 16µM* | -7 | i
O=C(c1cc(-c2ccncc2)nc2ccccc12)N1CCN(c2ccccn2)CC1 | -4 | -8 | ? | 3 | i
O=C(Nc1cccc(S(=O)(=O)c2cccc(NC(=O)c3ccco3)c2)c1)c1ccco1 | 0 | 26 | 23µM* | 17 | i
COc1cccc2cc(-c3cc(=O)oc4cc(C)c(OCC(C)=O)cc34)oc12 | -1 | 9 | 5.2µM* | 2 | i
COC(=O)c1c(NC(=O)c2nc3nc(C)cc(C(F)F)n3n2)sc2c1CCC2 | -2 | 6 | 23µM* | 91* | i
O=C1CCCc2cc(S(=O)(=O)N3CCCC(C(=O)NCc4ccc(Cl)cc4)C3)ccc2N1 (configuration not stated) | . | . | . | . | i
CCC(C)NC(=O)c1ccc(Cn2c(=O)c3cccn3c3cccnc32)cc1 (configuration not stated) | . | . | . | . | i
